Experimental data published in ChEMBL document CHEMBL3988442, “University of Dundee, Small-Polar-MMV Screening Library” (2021).
Screen size: about 48,000 compounds; about 13,000 (27%) showed an effect of 50% or more. The list shows a part of the results.

The compounds below were run on Wolbachia pipientis (assay: Anti-Wolbachia Cell-Based Screen). Details: 5 µM.
Format: functional
Design: scale not given: in the data most compounds retested in dose-response had high values

Structure (SMILES) | Percent Effect [%]
O=C(Cc1ccc2c(c1)CCO2)N1CCCC1c1noc(C2CC2)n1 (configuration not stated) | 96.74
O=C(O)C1CCCN(c2nc3c(-c4ccccc4)csc3c(=O)[nH]2)C1 (configuration not stated) | 5.88
CC1CN(S(=O)(=O)c2cc(S(C)(=O)=O)ccc2Br)c2cccnc2O1 (configuration not stated) | -14.61
O=C(O)c1cc(-n2cc3c(n2)CCC3)cc(S(=O)(=O)N2CCOCC2)c1 | -7.127
COCc1nc(C)cc(Nc2ccc3c(c2)CC(=O)N3)n1 | -4.999
CC[C@@]1(O)CCN(C(=O)CN(C)Cc2ccc(F)cc2)C[C@H]1O | -15.44
Cc1cc(CN(C)C(=O)NCc2ccnc(OC3CCCC3)c2)no1 | 7.98
CCc1cnc(C)nc1N1CCN(Cc2ccc(-c3cc[nH]n3)o2)CC1 | -14.59
N#Cc1ccnc(SCC2CN=C(N3CCOCC3)S2)c1 (configuration not stated) | 11.27
Cc1cc(-c2cnc(N3CCSCC3)nc2-c2ccc(C)s2)on1 | 126.2
CN(CCN1CCOCC1)C(=O)C1(c2ccc(F)cc2F)CCC1 | 9.471
CNCCN1C(=O)CC[C@H]2CN(c3cnc4ccccc4n3)CC[C@H]21 | -7.782
COc1cccc2c1OCC(C(=O)NCc1c(C)noc1C)C2 (configuration not stated) | -13.16
CN(C)CCN1C[C@@H]2OCCN(Cc3cnn(C)c3)[C@@H]2C1 | -15.62
Cc1cnn(C2CCCN(C(=O)CCCOc3ccccc3F)C2)c1 (configuration not stated) | 143.9
O=C(Nc1cccs1)N(CCO)CCOCC(F)(F)F | 5.099
CC(C)c1nc(C(=O)N2C[C@H](C(C)C)[C@@H](N)C2)cs1 | -1.889
O=C1c2cc(Br)cc(Br)c2OCC1(CN1CCCC1)CN1CCCC1 | 108.8
COc1cc2c(nn1)CCN(Cc1nc(Cc3ccccc3)no1)C2 | -1.36
Cc1ncc(-c2ccnc(N[C@@H](C)CO)n2)c(C2CCCCC2)n1 | 99.14
COCCN(CCOC)C(=O)c1sc(C)nc1C | -9.667
COc1ccc(CN2CCO[C@H]3[C@H](Oc4ccccn4)CC[C@@H]32)cc1.O=C(O)C(F)(F)F.O=C(O)C(F)(F)F | -1.108
Cn1ccnc1CN1CCN(CC(O)c2cc(F)ccc2F)CC1 (configuration not stated) | 92.89

Structure (SMILES) | Percent Effect [%]
CC(C)NC1CCc2c(ccc(=O)n2CCN(C)C)C1.O=C(O)C(F)(F)F.O=C(O)C(F)(F)F (configuration not stated) | 8.884
O=C(NCCn1ccnc1)NCC(c1ccco1)N1CCCC1 (configuration not stated) | 107.9
CCOC(=O)C1CCN(CCCc2nnnn2-c2ccccc2)CC1 | 10.8
O=C(O)C(F)(F)F.O=C1CO[C@@H]2CN(CC3CC3)C[C@H]2N1Cc1cccc(F)c1 | 2.959
CCn1c(N)nc2cc(C(=O)NCCc3sccc3C)cnc21 | 9.086
Cc1c(C)n(CC(O)CN2CCCCCC2)c2c(Cl)cccc12 (configuration not stated) | 9.081
CNc1nc(CNC(=O)Nc2cccc(COCCOC(C)C)c2)cs1 | -6.236
Cc1noc(C)c1CN(C)C(=O)NC(C)Cc1ccco1 (configuration not stated) | 8.322
CCOCCCC(=O)NCC(c1ccccc1)N1CCc2sccc2C1 (configuration not stated) | 0.7933
Cc1cncc(C(=O)N2CCc3ncc(Cn4cccn4)n3CC2)c1 | 88.89
Cc1cc(CN[C@@H](C)C(N)=O)c(C)s1 | 8.124
COC(=O)c1cc(CN2CCC(c3noc(C)n3)CC2)c(C)s1 | 83.77
CCOCCN1CCC(c2cnccn2)CC1 | 103.5
CNC(=O)c1ccc(C2CN(C(=O)c3coc(C)n3)CCO2)nc1 (configuration not stated) | 128.9
O=C(c1cccnc1N1CCOCC1)N1CCCC1Cn1cccn1 (configuration not stated) | 1.919
COCc1ncn2c1CN(C(=O)c1cccc3cccnc13)CC2.O=C(O)C(F)(F)F | 103
O=C(C1CCCOC1)N1CCc2ccc(F)cc21 (configuration not stated) | -7.553
COc1ccc(CN2CCO[C@H]3CN(C4CCC4)CC[C@H]3C2=O)cc1.O=C(O)C(F)(F)F | -4.57
CCn1ncc2c1C(COC)CN(S(=O)(=O)N(C)C)C2.O=C(O)C(F)(F)F (configuration not stated) | -1.525
C[C@@H]1CN(C(=O)c2ccc(Br)cc2F)CC(C(N)=O)O1 (some centres not stated) | -4.259
CC(C(=O)N(C)Cc1nnc2n1CCC2)S(C)(=O)=O (configuration not stated) | 0.343
Clc1ccccc1CCN1CCN(c2ccc3nncn3n2)CC1 | 114.3
O=C(C1CC(=O)N(c2n[nH]c3cc(Br)ccc23)C1)N1CCSCC1 (configuration not stated) | 118.9

Structure (SMILES) | Percent Effect [%]
Cn1ccc(C(=O)N2CCOC(c3ccc(C(N)=O)cn3)C2)n1 (configuration not stated) | 91.81
COc1cc(C(=O)NC(C)(C)CN2CCN(C)CC2)c2ccccc2n1 | 96.51
CC(C)c1ocnc1C(=O)NC(c1nnc2n1CCNCC2)C(C)C (configuration not stated) | 15.04
COC(=O)c1cccc(C(=O)NCc2ccc3c(c2)CCCN3C)c1 | 93.26
CC1(C(=O)NCCc2ccc(F)cc2)CCOCC1 | 104.4
N#CCSCCCN1CCCC(C(=O)N2CCCCCC2)C1 (configuration not stated) | 8.122
O=C(NCCCN1CCN(c2ncccn2)CC1)NCC1CCCO1 (configuration not stated) | 8.99
COCCN(Cc1ccccc1)Cc1csc(-c2ncccn2)n1 | 9.824
Cc1ccc(OC2(C(=O)O)CCN(C(=O)c3cccs3)CC2)cn1 | -10.49
COC(=O)c1ccc(-c2noc(CN(CCO)Cc3cccs3)n2)cc1 | 109.2
Cc1ccc(N2CC3(COCCN(Cc4cccnc4)C3)OCC2=O)s1.O=C(O)C(F)(F)F.O=C(O)C(F)(F)F (configuration not stated) | 6.598
Cn1cnc(S(=O)(=O)N2CCN(Cc3ccco3)CC2)c1Cl | -3.277
Cc1cccc(=O)n1CCCNc1nc(N(C)C)nc2c1CCNCC2 | -26.54
COc1ccccc1CC1CCCN(C(=O)c2n[nH]c3c2CCC3)C1 (configuration not stated) | -10.41
Cc1cccc(N(CCC#N)S(=O)(=O)CC2CCCCO2)c1 (configuration not stated) | -8.784
Cc1nccc(-c2ccccc2)c1C(=O)N1CC[C@](C)(O)C(C)(C)C1 | -0.4275
CCc1ccc(CN2CCCC(CO)(CCOC)C2)cc1 (configuration not stated) | -6.434
COc1cccc(N2CCC(N3CCOC(C(F)(F)F)C3)CC2)c1 (configuration not stated) | 11
Cc1ccc(C(=O)OC(C)Cn2cccn2)c(=O)[nH]1 (configuration not stated) | -0.638
CCN(CC)CCCC(C)NC(=O)c1cccnc1-n1cccn1 (configuration not stated) | -4.775
COCc1ncn2c1CN(C(=O)C1CC=CC1)CC2 | -12.78
CCOCCCNC(=O)NCc1c(C)nn(C)c1C | 102.2
COc1cccc(-c2n[nH]cc2CNCC2CCS(=O)(=O)C2)c1 (configuration not stated) | 9.215

Structure (SMILES) | Percent Effect [%]
CN(C)CCN1C(=O)CCCC12CCCN(C(=O)c1ccncc1)C2.O=C(O)C(F)(F)F.O=C(O)C(F)(F)F (configuration not stated) | 106.1
COCC1CC2(CCN(Cc3cnn(C)c3)CC2)CN1C(C)C.O=C(O)C(F)(F)F.O=C(O)C(F)(F)F (configuration not stated) | -6.847
COc1ccc(C(=O)NC2CC2)c(OC2CCN(C3CCC3)CC2)c1 | 0.9223
Cc1nn(C)c(Cl)c1CNCCOc1ccc2c(c1)OCO2 | -10.2
COc1ccc2c(c1)CCCN2C(=O)NCCc1cnn(C)c1 | -4.065
CC(C)CC(=O)N1CC[C@@H]2CN(Cc3cccnc3)S(=O)(=O)[C@@H]2CC1 | 111.2
O=C1N(CC2CCCCC2)CCCC1(O)CN1CCc2[nH]ncc2C1 (configuration not stated) | -9.247
Cc1cc(C)cc(C2(C(=O)NC(C)Cn3ccnc3)CC2)c1 (configuration not stated) | -3.779
Cc1c(C(C)NC2CCN(C(C)C)CC2)cnn1-c1ccc(F)cc1F (configuration not stated) | -0.2198
CCCNC(=O)Nc1ccn(CCCOC)n1 | -11.06
COc1ccc(-c2cc3nn(CC(=O)NC(C)C)c(=O)n3c(C)n2)cc1 | 109.7
COc1c(C)cnc(CNC(=O)CCOCc2ccccc2)c1C | 7.332
COC(=O)c1cnc2c(c(C)nn2C)c1OC | 97.33
COc1cccc2c1OCC(NCCCOc1cccnc1)C2 (configuration not stated) | 86.98
CN(C)CCNc1cc(-c2ncccn2)c2cc[nH]c2n1 | -0.2256
CCN(C)c1ncnc2c1CCN(C(=O)N1CCCC1)CC2.O=C(O)C(F)(F)F | -2.138
CN1CCN(CCc2ncnn2-c2ccc3c(c2)OCO3)CC1 | -0.8313
COc1ccc(CN2CCn3cc(CN4CCCCC4)nc3C2)cc1.O=C(O)C(F)(F)F.O=C(O)C(F)(F)F | 13.43
COCCN1CCc2ccccc2NCCC1=O | 80.29
COc1ccc(OC)c(-c2csc(-c3cccc(C(=O)O)c3)n2)c1 | -14.75
CSCCCN1CCC[C@]2(C(=O)O)CN(c3cnccn3)CC[C@@H]12 | -18.46
COc1cc(C(=O)N2CCCS2(=O)=O)cc(Cl)c1OC | 11.62
Cc1nc(C)n(CC2CCCN2Cc2nc3ccccc3nc2C)n1 (configuration not stated) | -1.93
